Results reported in PubChem BioAssay (NCATS).
Inconclusive results are not listed. The source made the active and inactive calls. The call rests on the fitted dose curve; in most records, active means well fitted cell-killing curve with a large enough effect; inconclusive means small, poorly fitted or top-dose-only effect, or effect the other way; inactive means flat fitted curve, though single readings scatter.

Experiments:
Assay in all cases: Primary qHTS to identify gynecologic anti-cancer compounds using libraries of approved drugs and bioactive compounds (AID 1345084); further: nearly all actives have a fitted effect of over 55% in size
C33A = details: Gynecologic cancer cell panel viability, ATPlite luminescence, 48 h; series mostly up to 57.5 µM
Procedure, shortened: (§1)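 48 h compound exposure at 37 C, 5% CO2; five-point qHTS. ATPlite luminescence readout of cell ATP.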

CAOV3 = details: Gynecologic cancer cell panel viability, ATPlite luminescence, 48 h; series mostly up to 57.5 µM
Procedure, shortened: as §1

CASKI = details: Gynecologic cancer cell panel viability, ATPlite luminescence, 48 h; series mostly up to 57.5 µM
Procedure, shortened: as §1

Es-2 = details: Gynecologic cancer cell panel viability, ATPlite luminescence, 48 h; series mostly up to 57.5 µM
Procedure, shortened: as §1

HeLa = details: Gynecologic cancer cell panel viability, ATPlite luminescence, 48 h; series mostly up to 57.5 µM
Procedure, shortened: as §1

Hek293T = details: Gynecologic cancer cell panel viability, ATPlite luminescence, 48 h, control line for the selectivity index; series mostly up to 57.5 µM
Procedure, shortened: as §1

JEG-3 = details: Gynecologic cancer cell panel viability, ATPlite luminescence, 48 h; series mostly up to 57.5 µM
Procedure, shortened: as §1

OV90 = details: Gynecologic cancer cell panel viability, ATPlite luminescence, 48 h; series mostly up to 57.5 µM
Procedure, shortened: as §1

PA-1 = details: Gynecologic cancer cell panel viability, ATPlite luminescence, 48 h; series mostly up to 57.5 µM
Procedure, shortened: as §1

SKOV3 = details: Gynecologic cancer cell panel viability, ATPlite luminescence, 48 h; series mostly up to 57.5 µM
Procedure, shortened: as §1

Tov-21-G = details: Gynecologic cancer cell panel viability, ATPlite luminescence, 48 h; series mostly up to 57.5 µM
Procedure, shortened: as §1

Tov112D = details: Gynecologic cancer cell panel viability, ATPlite luminescence, 48 h; series mostly up to 57.5 µM
Procedure, shortened: as §1
On the % scale 0 is the no-effect control and ±100 the full control effect.

CC(=O)c1[nH]cc(CCC(=O)O)c1CC(=O)O
inactive: Potency (C33A) | Potency (CAOV3) | outcome (CASKI) | Potency (Es-2) | Potency (HeLa) | Potency (Hek293T) | Potency (JEG-3) | Potency (OV90) | Potency (PA-1) | Potency (SKOV3) | Potency (Tov-21-G) | Potency (Tov112D)

O=C(/C=C/c1ccc(O)cc1)OCC1OC(O)C(OC2OC(CO)C(O)C(O)C2O)C(O)C1O (stereo unspecified)
inactive: Potency (C33A) | Potency (CAOV3) | outcome (CASKI) | Potency (Es-2) | Potency (HeLa) | Potency (Hek293T) | Potency (JEG-3) | Potency (OV90) | Potency (PA-1) | Potency (SKOV3) | Potency (Tov-21-G) | Potency (Tov112D)

CC1(C)CCC[C@]2(C)C1CC=C(CO)[C@H]2CC/C(=C/CO)CO (stereo partly specified)
inactive: Potency (C33A) | Potency (CAOV3) | outcome (CASKI) | Potency (Es-2) | Potency (HeLa) | Potency (Hek293T) | Potency (JEG-3) | Potency (OV90) | Potency (PA-1) | Potency (SKOV3) | Potency (Tov-21-G) | Potency (Tov112D)

CC(C)CC(=O)O[C@@H]1O[C@H](CO)[C@@H](O[C@H]2O[C@H](C)[C@@H](N[C@H]3C=C(CO)[C@@H](O[C@H]4O[C@H](CO)[C@@H](O[C@H]5O[C@H](CO)[C@@H](O[C@H]6O[C@H](CO)[C@@H](O)[C@H](O)[C@H]6O)[C@H](O)[C@H]5O)[C@H](O)[C@H]4O)[C@H](O)[C@H]3O)[C@H](O)[C@H]2O)[C@H](O)[C@H]1O
inactive: activity change, negative = cytotoxicity (C33A) 5.03% [at 11.6 µM] | activity change, negative = cytotoxicity (CAOV3) 1.97% [at 11.6 µM] | activity change, negative = cytotoxicity (CASKI) 2.85% [at 11.6 µM] | activity change, negative = cytotoxicity (Es-2) -3.07% [at 11.6 µM] | activity change, negative = cytotoxicity (HeLa) -0.344% [at 11.6 µM] | activity change, negative = cytotoxicity (Hek293T) 4.85% [at 11.6 µM] | activity change, negative = cytotoxicity (JEG-3) 0.194% [at 11.6 µM] | activity change, negative = cytotoxicity (OV90) 4.33% [at 11.6 µM] | activity change, negative = cytotoxicity (PA-1) -1.75% [at 11.6 µM] | activity change, negative = cytotoxicity (SKOV3) 18.6% [at 11.6 µM] | activity change, negative = cytotoxicity (Tov-21-G) 2.23% [at 11.6 µM] | activity change, negative = cytotoxicity (Tov112D) -0.277% [at 11.6 µM]

C=C1CC23CC(=O)C4C(CO)(CO)CCCC4(C)C2CCC1C3 (stereo unspecified)
inactive: Potency (C33A) | Potency (CAOV3) | outcome (CASKI) | Potency (Es-2) | Potency (HeLa) | Potency (Hek293T) | Potency (JEG-3) | Potency (OV90) | Potency (PA-1) | Potency (SKOV3) | Potency (Tov-21-G) | Potency (Tov112D)

CC1(C(=O)O)CC[C@]2(C(=O)OC3OC(CO)C(O)C(O)C3O)CC[C@]3(C)C(=CCC4[C@@]5(C)CC[C@H](OC6OCC(O)C(O)C6OC6OC(CO)C(O)C(O)C6O)C(C)(C)C5CC[C@]43C)C2C1 (stereo partly specified)
inactive: activity change, negative = cytotoxicity (C33A) -1.33% [at 11.6 µM] | activity change, negative = cytotoxicity (CAOV3) -1.35% [at 11.6 µM] | activity change, negative = cytotoxicity (CASKI) -6.1% [at 11.6 µM] | activity change, negative = cytotoxicity (Es-2) 1.53% [at 11.6 µM] | activity change, negative = cytotoxicity (HeLa) 6.18% [at 11.6 µM] | activity change, negative = cytotoxicity (Hek293T) -2.26% [at 11.6 µM] | activity change, negative = cytotoxicity (JEG-3) -0.785% [at 11.6 µM] | activity change, negative = cytotoxicity (OV90) -0.207% [at 11.6 µM] | activity change, negative = cytotoxicity (PA-1) -1.65% [at 11.6 µM] | activity change, negative = cytotoxicity (SKOV3) -6.88% [at 11.6 µM] | activity change, negative = cytotoxicity (Tov-21-G) 15.1% [at 11.6 µM] | activity change, negative = cytotoxicity (Tov112D) -1.55% [at 11.6 µM]

Cc1cc(-c2nncc3c(C(C)(C)C)c(OCc4ncnn4C)nn23)no1
inactive: Potency (C33A) | Potency (CAOV3) | outcome (CASKI) | Potency (Es-2) | Potency (HeLa) | Potency (Hek293T) | Potency (JEG-3) | Potency (OV90) | Potency (PA-1) | Potency (SKOV3) | Potency (Tov-21-G) | Potency (Tov112D)

CC1(C(=O)O)CCCC2(C)C3CC4C5CC3(CCC12)CC45C (stereo unspecified)
inactive: Potency (C33A) | Potency (CAOV3) | outcome (CASKI) | Potency (Es-2) | Potency (HeLa) | Potency (Hek293T) | Potency (JEG-3) | Potency (OV90) | Potency (PA-1) | Potency (SKOV3) | Potency (Tov-21-G) | Potency (Tov112D)

COC(=O)C(CC1CCCC1)c1ccc(S(C)(=O)=O)cc1 (stereo unspecified)
inactive: Potency (C33A) | Potency (CAOV3) | outcome (CASKI) | Potency (Es-2) | Potency (HeLa) | Potency (Hek293T) | Potency (JEG-3) | Potency (OV90) | Potency (PA-1) | Potency (SKOV3) | Potency (Tov-21-G) | Potency (Tov112D)

CC1=C(C(=O)OC2OC(COC3OC(CO)C(O)C(O)C3O)C(O)C(O)C2O)C(C)(C)CCC1 (stereo unspecified)
inactive: Potency (C33A) | Potency (CAOV3) | outcome (CASKI) | Potency (Es-2) | Potency (HeLa) | Potency (Hek293T) | Potency (JEG-3) | Potency (OV90) | Potency (PA-1) | Potency (SKOV3) | Potency (Tov-21-G) | Potency (Tov112D)

COc1ccc(/C=C/C(=O)N2CCCC2)cc1
inactive: Potency (C33A) | Potency (CAOV3) | outcome (CASKI) | Potency (Es-2) | Potency (HeLa) | Potency (Hek293T) | Potency (JEG-3) | Potency (OV90) | Potency (PA-1) | Potency (SKOV3) | Potency (Tov-21-G) | Potency (Tov112D)

CC1=CC2=C(C)C(=O)[C@](C)(O)[C@H](O)C2=CO1
inactive: Potency (C33A) | Potency (CAOV3) | outcome (CASKI) | Potency (Es-2) | Potency (HeLa) | Potency (Hek293T) | Potency (JEG-3) | Potency (OV90) | Potency (PA-1) | Potency (SKOV3) | Potency (Tov-21-G) | Potency (Tov112D)

CC1CCC2C(C)(C)C(O)C(O)CC2(C)C12Cc1c(O)cc(CO)c(C=O)c1O2 (stereo unspecified)
inactive: Potency (C33A) | Potency (CAOV3) | outcome (CASKI) | Potency (Es-2) | Potency (HeLa) | Potency (Hek293T) | Potency (JEG-3) | Potency (OV90) | Potency (PA-1) | Potency (SKOV3) | Potency (Tov-21-G) | Potency (Tov112D)
